Some test systems named below: HCT-15 colon; HT29 colon; SNB-75 CNS; SNB-19 CNS; U251 CNS; PC-3 prostate; SK-MEL-5 melanoma; UACC-62 melanoma; LOX IMVI melanoma; SK-MEL-28 melanoma; SK-MEL-2 melanoma; EKVX NSCLC; SN12C renal; UO-31 renal; TK-10 renal; ACHN renal; CAKI-1 renal; A498 renal; CCRF-CEM leukemia; MOLT-4 leukemia.
Assay in all cases: NCI-60 one-dose screen, 48 h (100 = growth as untreated, 0 = no growth, -100 = all killed)
Settings in all cases: 10 µM unless noted

Several values for one entry are separate records, joined by “and”; a condition that tells them apart may be missing. Equal values may be shown once. About 83,000 compounds went through this panel and 20% of them were active in at least one assay; those are over-represented in the sample as a whole.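 Plates (96-well) were seeded with cells, treated with compound at one concentration, and incubated for 48 hours before percent growth was determined.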 Activity calls are given as the source filed them. The calls were made as follows: active = growth percent below 10; inactive = the rest.

Consider `CNC(=O)c1cc(Oc2ccc(NC(=O)Nc3ccc(Cl)c(C(F)(F)F)c3)cc2)ccn1`, for which the growth was 1.74% (active) and 5.49% (active) in the experiment with HCT-15 colon; -3.38% (active) and 9.81% (active) in the experiment with HT29 colon; -38.9% (active) and 21.8% (inactive) in the experiment with SNB-75 CNS; 13.3% (inactive) and 20.6% (inactive) in the experiment on SNB-19 CNS; 1.89% (active) and 0.072% (active) in the experiment with U251 CNS; 11.6% (inactive) and -9.74% (active) with PC-3 prostate. The growth with SK-MEL-5 melanoma was -73.1% (active) and -56.6% (active); with UACC-62 melanoma, -49.4% (active) and -25.5% (active); with LOX IMVI melanoma it was -14.6% (active) and -55.1% (active); in the experiment with SK-MEL-28 melanoma it was -15.7% (active) and -26.7% (active); in the experiment with SK-MEL-2 melanoma, -42.9% (active); with EKVX NSCLC it was 4.85% (active) and -2.85% (active). In addition, the growth with SN12C renal is 6.54% (active) and -7.24% (active); in the experiment on UO-31 renal, -28.5% (active) and -81.1% (active); in the experiment on TK-10 renal, -11.8% (active) and 25.8% (inactive); in the experiment on ACHN renal, 5.96% (active) and 0% (active); in the experiment with CAKI-1 renal it was 7.37% (active) and -32.6% (active); in the experiment with A498 renal it was -73.7% (active) and -21.1% (active). Also, the growth with CCRF-CEM leukemia was 12% (inactive) and 18.6% (inactive); in the experiment with MOLT-4 leukemia, -1.28% (active) and 25.8% (inactive).

`Clc1ccc(NC(Nc2ccc(Cl)cc2)C(Cl)(Cl)Cl)cc1`: the growth with HCT-15 colon was 65.6% (inactive) and 88.7% (inactive); with HT29 colon it was 101% (inactive) and 98.4% (inactive); in the experiment on SNB-75 CNS, 79.2% (inactive) and 105% (inactive); with SNB-19 CNS it was 104% (inactive) and 112% (inactive); with U251 CNS, 95% (inactive) and 110% (inactive); with PC-3 prostate, 91.9% (inactive). Also, the growth with SK-MEL-5 melanoma is 91.3% (inactive) and 85.3% (inactive); in the experiment on UACC-62 melanoma, 9.46% (active) and 62.8% (inactive); in the experiment with LOX IMVI melanoma, 74.5% (inactive); in the experiment with SK-MEL-28 melanoma it was 105% (inactive) and 114% (inactive); in the experiment on SK-MEL-2 melanoma it was 85.6% (inactive) and 95.8% (inactive); in the experiment on EKVX NSCLC it was 85.7% (inactive) and 99.3% (inactive). The growth in the experiment on SN12C renal is 84% (inactive) and 111% (inactive); with UO-31 renal, 25.5% (inactive) and 75.1% (inactive); with TK-10 renal it was 110% (inactive) and 92.3% (inactive); with ACHN renal, 41.6% (inactive); in the experiment with CAKI-1 renal, 66% (inactive); with A498 renal it was 107% (inactive) and 101% (inactive). Besides, the growth in the experiment with CCRF-CEM leukemia was 95% (inactive); in the experiment on MOLT-4 leukemia, 70.3% (inactive) and 89.5% (inactive).

Consider `Nc1n[nH]c(=S)n1-c1ccc(Cl)cc1`, for which the growth in the experiment on HCT-15 colon was 99.3% (inactive); in the experiment on HT29 colon, 101% (inactive); in the experiment on SNB-75 CNS, 82% (inactive); in the experiment with SNB-19 CNS, 99.4% (inactive); in the experiment with U251 CNS it was 98.1% (inactive); with PC-3 prostate, 97.1% (inactive). The growth in the experiment with SK-MEL-5 melanoma was 105% (inactive); with UACC-62 melanoma, 96.2% (inactive); in the experiment on LOX IMVI melanoma it was 94.6% (inactive); in the experiment with SK-MEL-28 melanoma it was 101% (inactive); in the experiment with SK-MEL-2 melanoma, 99.9% (inactive); in the experiment with EKVX NSCLC, 106% (inactive). The growth in the experiment on SN12C renal is 100% (inactive); in the experiment on UO-31 renal, 89% (inactive); in the experiment on TK-10 renal, 92.6% (inactive); with ACHN renal it was 103% (inactive); with CAKI-1 renal it was 119% (inactive); in the experiment on A498 renal, 109% (inactive). Moreover, in the experiment with CCRF-CEM leukemia, the growth is 96.7% (inactive).

For `CN(C)c1ccc2nc3ccc(=[N+](C)C)cc-3sc2c1`, the growth is 28.5% (inactive) and 36.7% (inactive) with HCT-15 colon; 26.6% (inactive) and 19.8% (inactive) and 74.9% (inactive) in the experiment with HT29 colon; 49.4% (inactive) and 90.2% (inactive) in the experiment with SNB-75 CNS; 24.7% (inactive) and 23% (inactive) and 39.5% (inactive) in the experiment on SNB-19 CNS; 3.44% (active) and -10.6% (active) and 8.51% (active) in the experiment on U251 CNS; 13.7% (inactive) and 19.8% (inactive) and 32.8% (inactive) in the experiment with PC-3 prostate. Besides, the growth with SK-MEL-5 melanoma was -85.2% (active) and 5.71% (active) and 13.6% (inactive); in the experiment with UACC-62 melanoma, -19.7% (active) and 7.25% (active) and 56.5% (inactive); in the experiment on LOX IMVI melanoma, 7.11% (active) and 5.63% (active) and 34.6% (inactive); in the experiment on SK-MEL-28 melanoma, 20% (inactive) and 45.9% (inactive) and 75% (inactive); in the experiment with SK-MEL-2 melanoma it was 20% (inactive) and 47.3% (inactive) and 79.6% (inactive); in the experiment on EKVX NSCLC, 41.7% (inactive) and 46.9% (inactive). Also, the growth in the experiment on SN12C renal is 24.3% (inactive) and 12.5% (inactive) and 9.23% (active); with UO-31 renal, 62.3% (inactive) and 57.2% (inactive) and 78.6% (inactive); with TK-10 renal, 58.1% (inactive) and 73.9% (inactive) and 110% (inactive); with ACHN renal it was 24.6% (inactive) and 24.4% (inactive) and 83% (inactive); in the experiment on CAKI-1 renal, 30.9% (inactive) and 23.4% (inactive) and 83.2% (inactive); in the experiment on A498 renal it was 58.4% (inactive) and 75.9% (inactive). Further, the growth with CCRF-CEM leukemia is 2.85% (active) and 26.7% (inactive) and 24% (inactive); in the experiment with MOLT-4 leukemia, 24.4% (inactive) and 21.7% (inactive) and 32.9% (inactive).

With `CCOC(=O)c1c(C)oc(C)c(C(=O)OCC)c1=O`, the growth with HCT-15 colon was 106% (inactive) and 102% (inactive); in the experiment with HT29 colon, 105% (inactive) and 106% (inactive); in the experiment on SNB-75 CNS it was 96.5% (inactive) and 99.5% (inactive); in the experiment with SNB-19 CNS it was 102% (inactive) and 90.2% (inactive); in the experiment with U251 CNS, 111% (inactive) and 101% (inactive); in the experiment with PC-3 prostate, 94.1% (inactive) and 88.6% (inactive). Further, the growth was 111% (inactive) and 104% (inactive) in the experiment on SK-MEL-5 melanoma; 111% (inactive) and 96.6% (inactive) with UACC-62 melanoma; 103% (inactive) and 97.3% (inactive) in the experiment on LOX IMVI melanoma; 109% (inactive) and 112% (inactive) with SK-MEL-28 melanoma; 111% (inactive) and 112% (inactive) in the experiment on SK-MEL-2 melanoma; 128% (inactive) and 104% (inactive) with EKVX NSCLC. Also, the growth in the experiment on SN12C renal was 113% (inactive) and 97.9% (inactive); with UO-31 renal, 96.6% (inactive) and 86.9% (inactive); in the experiment with TK-10 renal, 98.1% (inactive) and 106% (inactive); in the experiment with ACHN renal, 102% (inactive) and 105% (inactive); with CAKI-1 renal, 103% (inactive) and 95.4% (inactive); in the experiment with A498 renal, 113% (inactive) and 117% (inactive). Also, the growth in the experiment on CCRF-CEM leukemia was 96% (inactive) and 108% (inactive); in the experiment on MOLT-4 leukemia, 150% (inactive) and 80.2% (inactive).

For the origin of these results see PubChem BioAssay (NCI).
